The nature of test [1]: Cytotoxicity counterscreen for NFkB agonists and antagonists (AID 624476).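 Note: cells exposed to compound for 48 hours.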 Note: potency is the fitted concentration of half-maximal effect. The note with it: NFkB reporter cell line viability counterscreen; series mostly up to 46.1 µM. On the technique in general: The purpose of a counterscreen is to sort out artefacts and off-target activity.
Test [2] in a line: qHTS Assay for Identification of Small Molecule Agonists for NFkB Signaling Pathway. (AID 624478). Note: 0% is about no effect. The note with it: NFkB pathway reporter cell assay, agonist mode, cells co-stimulated with 10 pM TNF alpha; series mostly up to 46.1 µM. Put shortly:
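NFkB-bla ME-180 cells (beta-lactamase reporter under NFkB response element) were plated overnight, treated with compound plus TNF alpha at 10 pM final (its EC50) for 5 hrs at 37 C, then loaded with LiveBLAzer substrate for 2 hrs.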
(qHTS replaces the single test concentration by a dilution series.)

Test [3] is described as follows: qHTS Assay for Identification of Small Molecule Antagonists for NFkB Signaling Pathway. (AID 624479; calls by dose curve; note: potency is the fitted concentration of half-maximal effect). The note with it: NFkB pathway reporter cell assay, antagonist mode; series mostly up to 38.3 µM.
Test [4] can be described thus: Cell Proliferation Assay against the TMD8 Cell Line (AID 651645).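 Note: cells exposed to compound for 48 h before reading.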 The note with it: TMD8 DLBCL cell line proliferation/viability; at 46.1 µM (top of the series) unless noted. An outline of the steps:
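Luminescent ATP read-out (CellTiter-Glo, 15 min RT) after 48 h compound exposure of log-growing TMD8 cells at 37C; percent activity scaled between DMSO as 100% and 9.2 uM bortezomib final as 0%.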

Test [5] can be described thus: Cell Proliferation Assay against the HBL1 Cell Line (AID 651646).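 Note: cells exposed to compound for 48 h before reading.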 Conditions: HBL1 DLBCL cells; at 46.1 µM (top of the series) unless noted. An outline of the steps: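 500 log-phase HBL1 cells per well in phenol red-free RPMI with 5% FBS were treated with compounds for 48 h at 37 °C, 5% CO2. Viability was read by CellTiter-Glo luminescence, normalized to DMSO (100%) and 9.2 uM bortezomib final (0%).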

Test [6] can be described thus: Cell Proliferation Assay against the TMD8 Cell Line (Caspase readout at 16 hrs) (AID 651712). The note with it: TMD8 lymphoma cells, caspase activation luminescence; series mostly up to 46.1 µM. An outline of the steps:
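TMD8 cells (500/well) in phenol-red-free RPMI with glutamine, 5% FBS, were exposed to compounds for 16 h at 37 °C. Caspase 3/7 activation was read by Caspase-Glo luminescence; percent activity normalised to DMSO (0%) and 9.2 uM bortezomib final (100%).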

A short description of test [7]: Cell Proliferation Assay against the TMD8 Cell Line (Caspase readout at 8 hrs) (AID 651713). The note with it: TMD8 lymphoma cells, caspase activation luminescence; series mostly up to 46.1 µM. Put shortly: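 TMD8 cells (500/well) in phenol red-free RPMI with 5% FBS were treated with compounds for 8 h at 37C, 5% CO2. Caspase-Glo 3/7 luminescence was read after 15 min at room temperature and normalised to DMSO (0%) and 9.2 uM bortezomib (100%).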

Records with an inconclusive call do not appear. Activity calls are given as the source filed them. Unless noted, calls come from the whole dose curve; as a rule, active = well fitted curve in the direction sought with a large enough effect; inconclusive = small, poorly fitted or top-dose-only effect, or another doubt; inactive = no such curve, though single readings can be large; an effect the other way counts as inactive or inconclusive.

With `CCCc1nc2c(C)cc(-c3nc4ccccc4n3C)cc2n1Cc1ccc(-c2ccccc2C(=O)O)cc1`, the Potency result in test [1], in test [3] and in test [6] was “inactive” in each case. The call in test [2] was inactive. The viability (% of control) in test [4] was determined as 71.5%. Besides, in test [5], the viability, percent of control is 70.6%.

In the case of `C[C@@H]1CN(Cc2ccc(F)cc2)[C@@H](C)CN1C(=O)c1cc2c(C(=O)C(=O)N(C)C)cn(C)c2cc1Cl`, the Potency result in test [1], in test [3] and in test [7] was “inactive” each time. Moreover, in test [2], the result was inactive. Besides, in test [4], the viability (% of control) was 61.8%. Moreover, in test [5], the viability, percent of control came out at 78.3%.

Regarding `O=C(O)CCc1ccc(NCc2cccc(Oc3ccccc3)c2)cc1`, the Potency entry in test [1], in test [3] and in test [7] was “inactive” in each case. For the same compound, the compound was classed as inactive in test [2]. Moreover, in test [4], the viability (% of control) was 107%. For the same compound, the viability, percent of control in test [5] amounted to 95.9%.

Take `O=C(C=Cc1ccc(/C=C/C(=O)Nc2ccc(C3=NCCN3)cc2)cc1)Nc1ccc(C2=NCCN2)cc1`: the Potency result in test [1], in test [3], in test [6] and in test [7] was “inactive” throughout. For the same compound, the call in test [2] was inactive. The viability (% of control) in test [4] amounted to 92.1%. For the same compound, the viability, percent of control in test [5] was found to be 97.4%.

Take `NC(=O)c1ccc(I)c([N+](=O)[O-])c1`: the Potency entry in test [1], in test [3] and in test [7] was “inactive” each time. Moreover, the compound was called inactive in test [2]. The viability (% of control) in test [4] came to 92.9%. Also, the viability, percent of control in test [5] was 76.7%.

Turning to `COCC(=O)NCC=Cc1ccc2ncnc(Nc3ccc(Oc4ccc(C)nc4)c(C)c3)c2c1`, the Potency in test [1] is 26.4 µM (active); in test [3] it was 10.6 µM (active). Further, in test [2], the call was inactive. Moreover, the viability (% of control) in test [4] is 28.1%. For the same compound, the viability, percent of control in test [5] turned out to be 41.4%. In addition, the Potency result in test [6] is “inactive”.

As to `CN[C@@H](C)C(=O)N[C@H]1CCCC[C@H]2CC[C@@H](C(=O)N[C@@H](c3ccccc3)c3cn(CCCCc4ccc(CCCCn5cc([C@@H](NC(=O)[C@@H]6CC[C@@H]7CCCC[C@H](NC(=O)[C@H](C)NC)C(=O)N76)c6ccccc6)nn5)cc4)nn3)N2C1=O`, the Potency entry in test [1], in test [3], in test [6] and in test [7] was “inactive” each time. In addition, the compound was classed as inactive in test [2]. Also, in test [4], the viability (% of control) was found to be 7.59%. Also, the viability, percent of control in test [5] was found to be 15.5%.

Turning to `Cn1c(=O)c(F)c(Nc2ccc(I)cc2F)c2c(=O)n(C[C@@H](O)CO)cnc21`, the Potency entry in test [1], in test [3] and in test [6] was “inactive” each time. For the same compound, the compound was classed as inactive in test [2]. Moreover, the viability (% of control) in test [4] was found to be 63.3%. Also, the viability, percent of control in test [5] came out at 38.3%.

As to `COc1cc(Oc2ccnc3cc(OC)c(OC)cc23)ccc1NC(=O)NC(C)c1nccs1` (configuration not stated), the Potency result in test [1] is “inactive”. Besides, the outcome in test [2] was inactive. Further, the Potency in test [3] is 16.8 µM (active). For the same compound, the viability (% of control) in test [4] was 69%. The viability, percent of control in test [5] came to 59.4%.

Take `N#CC[C@H](C1CCCC1)n1cc(-c2ncnc3[nH]ccc23)cn1`: the Potency entry in test [1] and in test [7] was “inactive” each time. Also, the result in test [2] was inactive. Further, in test [3], the Potency is 16.8 µM (active). Besides, the viability (% of control) in test [4] came out at 33.1%. In addition, in test [5], the viability, percent of control was 65.7%.

For `O=C(O)[C@@H](c1ccc(OCc2ccc3ccccc3n2)cc1)C1CCCC1`, the Potency entry in test [1], in test [3], in test [6] and in test [7] was “inactive” each time. Moreover, the result in test [2] was inactive. Further, in test [4], the viability (% of control) came to 94.6%.

As to `Cc1ccc2c(c1)C(=O)[C@@]1(O)CCN(c3ccccc3)C1=N2`, the Potency entry in test [1], in test [3] and in test [6] was “inactive” in each case. For the same compound, the call in test [2] was inactive. Moreover, the viability (% of control) in test [4] was 77.6%.

Take `S=C(NCc1ccc2c(c1)OCO2)N1CCN(c2ncnc3c2oc2ccccc23)CC1`: the Potency result in test [1] was “inactive”. Besides, in test [2], the result was inactive. The viability (% of control) in test [4] amounted to 26.5%. Besides, the viability, percent of control in test [5] stood at 40.5%.

For the compound `C[C@@H]1C[C@H]2[C@@H]3CCC4=CC(=O)C=C[C@]4(C)C3(F)[C@@H](O)C[C@]2(C)[C@@]1(O)C(=O)CO` (some centres not stated), the Potency entry in test [1], in test [3], in test [6] and in test [7] was “inactive” in each case. For the same compound, the compound was classed as inactive in test [2]. Further, the viability (% of control) in test [4] is 40.7%.

`CCOC(=O)N[C@@H]1CC[C@@H]2[C@@H](C1)C[C@H]1C(=O)O[C@H](C)[C@H]1[C@@H]2C=Cc1ccc(-c2cccc(F)c2)cn1`: the Potency entry in test [1], in test [3] and in test [7] was “inactive” throughout. For the same compound, the outcome in test [2] was inactive. The viability (% of control) in test [4] was 42.8%.

On to `CCCS(=O)(=O)Nc1ccc(F)c(C(=O)c2c[nH]c3ncc(Cl)cc23)c1F`, for which the Potency result in test [1] and in test [7] was “inactive” in each case. Besides, in test [2], the compound was called inactive. For the same compound, the Potency in test [3] was 11.9 µM (active). The viability (% of control) in test [4] came out at 68.5%.

Regarding `Fc1ccc(Cl)cc1-c1nc(Nc2ccncc2)c2nccnc2n1`, the Potency entry in test [1], in test [3] and in test [7] was “inactive” throughout. Also, the outcome in test [2] was inactive. Besides, in test [4], the viability (% of control) is 98.1%.

Regarding `NC(=O)C1CCCc2c1[nH]c1ccc(Cl)cc21` (configuration not stated), the Potency entry in test [1], in test [3] and in test [6] was “inactive” throughout. Also, the compound was classed as inactive in test [2]. Further, the viability (% of control) in test [4] was 94.1%.

Turning to `CC(C)c1onc(-c2c(Cl)cccc2Cl)c1COc1ccc(/C=C/c2cccc(C(=O)O)c2)c(Cl)c1`, the Potency was 11.8 µM (active) in test [1] and 21.1 µM (active) in test [3]. Moreover, the result in test [2] was inactive. Besides, the viability (% of control) in test [4] amounted to 89.6%. In addition, the Potency result in test [7] was “inactive”.

As to `Cc1cnc(Nc2ccc(OCCN3CCCC3)cc2)nc1Nc1cccc(S(=O)(=O)NC(C)(C)C)c1`, the Potency result in test [1], in test [3] and in test [6] was “inactive” each time. Besides, the call in test [2] was inactive. Further, the viability (% of control) in test [4] worked out at 90.7%.

For the origin of these results see PubChem BioAssay (NCATS).
